Only some compounds are listed: those with a hit (about 7% of all), similar ones and a draw of the others.
rCAG binder: r(CAG) repeat RNA binding | 370,000 compounds, 1.3% hits | inhibition, % at 3 µM | AID 651821 | TO-PRO-1 dye displacement fluorescence;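 active = inhibition above the plate cutoff, the mean of all test compounds on that plate plus 3 SD, cut at about 35% in these data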;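 also: 0% = DMSO alone and 100% = 100 µM mitoxantrone as full dye displacement; higher means more dye released from RNA so lower well fluorescence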
ADAM17 inh: ADAM17 inhibition, QFRET primary screen | recombinant ADAM17, EDANS/DABCYL FRET peptide cleavage | inhibition, % at 6.95 µM | 370,000 compounds, 0.83% hits;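 active = inhibition above the mean of compounds lying between control limits plus 3 SD, set per campaign, cut at about 8.5% in these data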;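 also: 0% = DMSO-only wells as the low control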
ADAM10 inh: inhibits human ADAM10 | AID 720582 | 370,000 compounds, 0.62% hits | recombinant ADAM10, EDANS/DABCYL FRET peptide cleavage, 3 h | O14672 | inhibition, % at 7 µM;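 active = inhibition above a per-campaign cutoff equal to the mean of compounds falling between control-based bounds plus 3 SD, cut at about 20% in these data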;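 also: 0% = DMSO wells while the 100% control is not disclosed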
AHR act: human AHR activation | AHR-responsive luciferase reporter cells, luminescence | activation, % at 5 µM | 320,000 compounds, 2.5% hits | AID 2796; in the data active = activation above about 47%;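 also: 0% = vehicle wells and 100% = reference agonist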
Target sequence (P35869 whole entry, looked up): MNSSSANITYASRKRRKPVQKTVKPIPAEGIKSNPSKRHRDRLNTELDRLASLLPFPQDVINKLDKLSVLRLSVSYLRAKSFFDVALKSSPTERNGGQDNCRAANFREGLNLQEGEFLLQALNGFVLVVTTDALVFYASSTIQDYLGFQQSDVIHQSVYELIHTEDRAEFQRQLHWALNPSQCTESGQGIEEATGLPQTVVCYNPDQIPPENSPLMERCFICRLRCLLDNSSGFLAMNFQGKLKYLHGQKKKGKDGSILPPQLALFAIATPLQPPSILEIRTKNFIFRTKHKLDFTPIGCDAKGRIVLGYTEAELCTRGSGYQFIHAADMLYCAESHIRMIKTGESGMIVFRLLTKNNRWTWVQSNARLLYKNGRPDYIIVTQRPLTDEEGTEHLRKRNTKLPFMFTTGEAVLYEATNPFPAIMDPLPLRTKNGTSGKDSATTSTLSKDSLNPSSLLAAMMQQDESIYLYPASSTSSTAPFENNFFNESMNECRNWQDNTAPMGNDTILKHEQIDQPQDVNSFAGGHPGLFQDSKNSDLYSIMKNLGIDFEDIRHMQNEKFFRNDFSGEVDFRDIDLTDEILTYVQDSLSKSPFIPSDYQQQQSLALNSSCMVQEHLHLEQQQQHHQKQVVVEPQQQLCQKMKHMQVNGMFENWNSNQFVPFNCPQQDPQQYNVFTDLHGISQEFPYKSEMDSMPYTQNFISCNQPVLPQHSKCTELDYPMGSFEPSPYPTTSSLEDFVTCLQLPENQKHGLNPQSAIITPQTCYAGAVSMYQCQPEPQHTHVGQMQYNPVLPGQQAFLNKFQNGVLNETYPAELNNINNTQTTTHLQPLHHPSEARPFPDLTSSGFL
GRIN3A LBD mod: NR3A (human) ligand-binding domain modulation | NR3A LBD differential scanning fluorimetry, Tm shift; 0% = protein alone, 100% = glycine-bound protein | Tm shift relative to glycine control, % at 25 µM | 340,000 compounds, 2.5% hits | AID 1259313;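 active = melting temperature shift of at least 10% of the positive control shift, at one fixed dose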
proKLK7 act: activators of human kallikrein-7 zymogen; purified proKLK7, EDANS-DABCYL substrate fluorescence; 100% is mature enzyme control, 0% vehicle; AID 652039; 370,000 compounds, 0.9% hits; P49862; activation, % at 7 µM;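 active = activation above the mean of all tested compounds plus 3 SD, computed per campaign excluding outliers beyond control limits, cut at about 13% in these data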
An asterisk follows results filed as active; i = inactive; · = no result shown.

SMILES	rCAG binder	ADAM17 inh	ADAM10 inh	AHR act	GRIN3A LBD mod	proKLK7 act
C/C(=N\NC(=O)c1cc(-c2ccc(C)s2)[nH]n1)c1ccco1	5	-5	-1	25	-9	0
CC(C)COC(=O)N1CCCC(c2cc(C(=O)Nc3ccccc3Cl)no2)C1 (configuration not stated)	0	-1	4	·	·	0
CC(C)Cn1c(-c2cccs2)nc2nc3ccccc3nc21	1	i	i	52*	0	-5
Cn1c(/C=C/c2ccc(Cl)cc2)nc2ccccc2c1=O	-4	-2	1	49*	-1	-11
Cc1cccnc1Nc1nc(-c2ccccc2)cs1	5	1	7	55*	-15	0
COC(=O)[C@H](CC(C)C)N(Cc1cn(Cc2ccc(C)cc2)nn1)S(=O)(=O)c1ccc(F)cc1Br	0	9	13	·	·	0
CC(C)=CCc1c(O)c(CC=C(C)C)c2c(c1O)C(=O)CC(c1ccc(O)cc1)O2 (configuration not stated)	23	8	16	1	15*	0
CSc1ncc(Cl)c(C(=O)Nc2cccc(C)c2)n1	0	-2	12	62*	-9	0
CCC(Sc1nc2n[nH]c(C)c2c(=N)n1-c1cccc(Cl)c1)C(=O)NCCOC (configuration not stated)	-7	-5	-8	63*	-2	0
Cc1ccc(/C(=N/Nc2nc3ccccc3s2)C2=C(O)c3ccccc3C2=O)cc1	26	2	2	10	19*	-1
O=C(NCc1ccco1)c1cc(-c2ccc(F)cc2)on1	2	-3	1	-3	-1	0
COc1ccc(-n2c(SCC(=O)Nc3cc(C)c(NC(=O)c4ccccc4)cc3OC)nnc2-c2ccccc2F)cc1	13	7	11	·	·	-2
C[C@@H]1CN([C@H](C)CO)C(=O)c2cc(NC(=O)Nc3ccc(C(F)(F)F)cc3)ccc2O[C@H]1CN(C)Cc1ccc(Cl)c(Cl)c1	7	-2	2	1	32*	0
N#CC1=C(N)N2C(=C(C#N)C13CCN(Cc1ccccc1)CC3)Nc1ccccc12	0	-70	-204	18	-1	-7
COC(=O)[C@]1(CNC(=O)NCCc2ccc(OC)c(OC)c2)CC(=O)N(C)[C@@H]1c1ccccc1	-2	5	6	·	·	0
Cn1c(=O)c(=O)n(C)c2cc(S(=O)(=O)N3CCCC3C(=O)NCc3cccnc3)ccc21 (configuration not stated)	1	-9	-19	-1	-1	0
CCOC(=O)Cc1csc(N/N=C/c2cccc([N+](=O)[O-])c2)n1	4	2	3	-6	-1	1
CCOC(=O)Nc1ccc2c(COC(=O)CN(C)S(=O)(=O)c3ccc(C)cc3)cc(=O)oc2c1	2	-168	i	-5	2	1
O=C(CSc1nc2ccccc2nc1N1CCOCC1)N1CCN(c2cccc(C(F)(F)F)c2)CC1	4	4	0	·	·	-1
COC(=O)c1c(/N=C/N(C)C)sc2c1CCN(c1ncc(C(F)(F)F)cc1Cl)C2	6	-43	-131	72*	-3	2
O=C(NCCNCCO)c1c(O)c2cccc3c2n(c1=O)CCC3	-1	-9	-38	58*	1	1
CCOc1ccc(OCCC(=O)Nc2ccc(N3CCOCC3)cc2N2CCOCC2)cc1	-1	-6	-8	·	·	0
CN(C)c1ccc(/C=N/NC(=O)c2ccccc2O)o1	16	-6	-6	6	-1	1
COC(=O)COc1cccc(NC(=O)c2cccc(C)c2)c1	-2	0	0	-1	1	0
S=C(Nc1ccc(Cl)c(Cl)c1)N1CCN(c2ccccn2)CC1	1	-4	6	19	11*	0
SMILES	rCAG binder	ADAM17 inh	ADAM10 inh	AHR act	GRIN3A LBD mod	proKLK7 act
Cc1cc(OCC(=O)OCC(=O)NCCN2C(=O)CSC2=O)ccc1Cl	2	0	-7	-1	0	-1
Cc1cc(N/N=C/c2ccc([N+](=O)[O-])o2)nc2ccccc12	15	-1	-7	32	14*	0
c1ccc(Cn2ccc3ccc(-c4ccc5ccn(Cc6cccc(-c7ccsc7)c6)c5c4)cc32)cc1	14	-12	-24	·	·	-1
Clc1cccc(-c2noc3ncnc(Nc4ccc5c(c4)OCO5)c23)c1	0	-4	-7	55*	0	0
Cc1ccc(NC(=O)C2CCCN(c3cnccn3)C2)c(C)c1 (configuration not stated)	-2	-12	-49	47*	2	1
CC(C)(C)c1ccc(-c2cc(N)n[nH]2)cc1	11	-5	-10	-5	7	0
Cc1cc(C)c2c(-n3cccc3)c(NC(=O)OC(C)C)sc2n1	0	0	-5	66*	0	-1
CSc1ncc(Cl)c(C(=O)Nc2cccc(Cl)c2)n1	0	1	1	55*	0	-1
COc1ccc(NC(=O)COC(=O)CCCc2c[nH]c3ccccc23)cc1OC	·	·	·	8	-9	·
COc1cc2c(c(OC)c1)C(=O)O[C@H](C)C[C@@H]1O[C@H]1CCCCC(=O)C2	0	-5	-7	·	·	1
O=C1CNC(=S)N1Cc1ccc(F)cc1	·	·	·	0	72*	·
O=C(/C=C/c1c[nH]c2ccccc12)c1cccc2ccccc12	10	-2	-5	68*	28*	0
CC(=O)Nc1ccc(OS(=O)(=O)c2ccc(C)cc2C)cc1	-3	-1	-7	-14	16*	0
O=C1CC(c2ccc(Cl)cc2)CC(O)=C1C=NCCO (configuration not stated)	0	-4	4	-1	·	0
O=C(CSc1nnnn1-c1cccc2ccccc12)N1CCOCC1	0	0	4	-1	-1	-1
CCCCCCCCN1C(=O)N2Cc3ccccc3C2CS1(=O)=O (configuration not stated)	4	2	-1	·	·	1
Cc1ccc2[nH]c3c(=O)n(CCN4CCNCC4)cnc3c2c1	0	-22	-81	21	-1	1
Cc1ccc(NC(=S)Nc2ccc3cn[nH]c3c2)cc1	2	-9	-28	6	19*	0
Cc1cccc(-n2c3nc(=O)[nH]c(=O)c-3cc3cc([N+](=O)[O-])ccc32)c1	4	-9	-36	0	4	1

Bioassay records from PubChem BioAssay.
